Screens: PubChem, several laboratories
MazF activator: MazEF (E. coli) toxin RNase activation | AID 504720 | hit rate 0.32% among 350,000 | FAM/BHQ RNA-DNA oligo cleavage fluorescence, 5 h | activation, % at 20 µM; in the data active means activation above about 50%
Target sequence (P0AE70 whole entry, looked up): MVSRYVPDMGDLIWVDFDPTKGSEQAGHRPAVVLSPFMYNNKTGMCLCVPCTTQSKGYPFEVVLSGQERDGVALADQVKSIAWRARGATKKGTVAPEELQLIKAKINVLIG
BoNT-A LC inh2: blocks Botulinum neurotoxin A light chain protease | inhibition, % at 10 µM | hit rate 0.17% among 360,000 | AID 588499 | multiplex microsphere protease substrate cleavage, flow cytometry; further: plate controls were buffer without enzyme for full effect and enzyme alone for no effect
Anthrax LF inh2: inhibitors of Bacillus anthracis lethal factor protease; P15917; multiplex microsphere protease cleavage assay, LF; inhibition, % at 10 µM; hit rate 0.12% among 360,000; AID 588501; further: plate controls were buffer without enzyme for full effect and enzyme alone for no effect
Bead autofluor: flagged as autofluorescent in microsphere protease counterscreen | compound autofluorescence counterscreen, microsphere flow cytometry; stronger effect = higher value | fluorescence intensity (concentration not given with the values) | hit rate 3.1% among 360,000; in the data active means fluorescence intensity above about 16000; inconclusive means no clear call, values can overlap the other calls
BoNT F protease: blocks Botulinum neurotoxin F light chain protease. Multiplex microsphere protease cleavage assay, flow cytometry. inhibition, % at 10 µM. hit rate 0.22% among 360,000. AID 588497; in the data active means inhibition above about 35%, passing the limit was not always enough; inconclusive means no clear call, values can overlap the other calls; further: plate controls were buffer without enzyme for full effect and enzyme alone for no effect
Numbers without * were called inactive; ? = inconclusive; . = no result shown. Hits are enriched below; roughly 3.6% of the tested compounds scored in any of these assays. Unless noted, no stated cut-off is given here; in the data, active means inhibition above about 30%; inconclusive means no clear call, values can overlap the other calls; inactive means below that.

SMILES	MazF activator	BoNT-A LC inh2	Anthrax LF inh2	Bead autofluor	BoNT F protease
Cc1cc(C(=O)N2CCN(c3ncccn3)CC2)nn1C	1	1	-13	4492	?
CCCCC(Br)C(=O)Nc1ccc(S(=O)(=O)Nc2cc(C)nc(C)n2)cc1 (centres undefined)	0	2	0	5110	5
Cc1ccc(Cn2ccc(NC(=O)c3cc(-c4ccc5c(c4)OCO5)on3)n2)cc1	1	0	3	10162	2
Nn1c(SCc2ccccc2)nc2ccccc21	-3	2	-2	3871	4
NC(=O)c1c(N)[nH]c(C(=O)c2ccccc2)c1-c1ccccc1Br	.	0	4	6169	4
O=C(c1cc(-c2ccco2)on1)N1CCN(C(c2ccccc2)c2ccccc2)CC1	-31	4	-6	21890*	2
C#CCN1C(=O)C2(C(C#N)=C(N)OC(C)=C2C(=O)OCc2ccccc2)c2ccccc21 (centres undefined)	7	2	-1	?	7
COc1ccc(S(=O)(=O)N(C)C[C@@H]2OCc3cnnn3CCCC(=O)N([C@@H](C)CO)C[C@@H]2C)cc1	5	0	-8	2981	4
CCOc1ccccc1-n1c(N)c(C(N)=O)sc1=S	4	0	2	16402*	2
CCN(CC(=O)Nc1ccc(NC(C)=O)cc1)C(=O)CCN1C(=O)C2CC=CCC2C1=O (centres undefined)	7	2	?	6306	-2
Cc1cc([N+](=O)[O-])nn1CCCC(=O)NCc1ccc(F)cc1	-11	0	-1	3668	-2
Cc1cc2nc(-c3cccnc3SCC(=O)NCc3ccco3)[nH]c2cc1C	-5	3	2	22154*	2
Cc1[nH]c2ccc(C(=O)N3CCN(c4ccccn4)CC3)cc2c1C	10	0	-4	3512	14
CCCCn1c(=O)[nH]c(=O)c2c1nc(-c1ccc(OC(F)F)c(OC)c1)n2C	71*	1	-2	5569	3
C[C@@H]1CN([C@H](C)CO)C(=O)CCCn2cc(nn2)CO[C@H]1CN(C)S(=O)(=O)c1ccc(-c2ccccc2)cc1	6	0	0	3859	-4
COc1ccc(C(=O)NNC2=Nc3cccc4cccc2c34)cc1	50*	-1	-2	4615	-2
CCN(CC)c1ccc(C(=O)O)cc1	-12	0	1	2906	2
CC(C)N1CCC(C)(C(=O)Nc2ccc(Cl)c(Cl)c2)C1 (centres undefined)	.	0	-4	4064	-7
CCOC(=O)CNC(=O)CSc1nc2sc(C)c(C)c2c(=O)n1C	0	-2	-2	23793*	-5
CSCCC(NC(=O)COc1ccccc1)C(=O)N1CCCCCC1 (centres undefined)	3	-2	-6	8215	2
CCCn1nnnc1-c1cccc(Cl)c1	1	1	2	20165*	1
Cc1cn2c(N)c(C=C3C=C(Cl)C(=O)C(Cl)=C3)c(=O)nc2s1	37	23	32*	26112*	141*
CCn1cc(C(=O)NCc2ccc(Cl)cc2)c(=O)c2cc(S(=O)(=O)N(C)C)ccc21	4	2	-13	3429	20
COC(=O)c1cccc(S(=O)(=O)N(Cc2ccco2)Cc2cc3ccc(OC)cc3[nH]c2=O)c1	6	-4	-1	24753*	-4
COc1ccc(-c2nn3c(C4CCCCC4)nnc3s2)cc1OC	9	0	-3	16665*	2
SMILES	MazF activator	BoNT-A LC inh2	Anthrax LF inh2	Bead autofluor	BoNT F protease
Cc1ccc(N2CCN(C(=O)N3CCOCC3)CC2)c(C)c1	-16	0	2	4315	4
CC1(C)CC(=NNC(=O)c2n[nH]c3c2CCC3)CC(C)(C)N1	-3	3	-2	2077	37*
Cc1c(C(=O)N2CCN(c3ccccc3F)CC2)sc2nc(-c3ccccc3)cn12	3	?	-8	21586*	0
CC(C)(C)NC(=O)c1ccc2c(c1)C(=O)N(C1CCCCC1)C2=O	2	-2	-6	16466*	-3
COc1ccc(C=C2C=C(C(C)(C)C)C(=O)C(C(C)(C)C)=C2)cc1OC	10	86*	24	4135	25
CC1CCN(CCCNC(=O)c2cc3sccc3n2C)CC1	-6	3	-2	20532*	2
COc1ccc(-c2nsc(C(=O)N(c3ccc(F)cc3)C(C(=O)NC3CCCC3)c3ccc(OC)cc3)c2N)cc1 (centres undefined)	-4	-1	-3	23904*	1
Cc1ccc(-c2nnc(N3CCN(C(=O)COc4ccccc4)CC3)c3ccccc23)cc1	3	1	-4	16269*	-2
COC(=O)CSc1nc(-c2ccccc2)nc2ccccc12	-4	0	0	2451	-6
Cc1ccc(S(=O)(=O)N2CCCC2C(=O)O)s1 (centres undefined)	-11	-2	0	24047*	-4
CCCCc1nc2ccccc2c(=O)n1-c1ccccc1[N+](=O)[O-]	-1	0	-4	?	-6
COc1cccc(/C=N/NC(=O)CC2C(=O)NN=C2C)c1O (centres undefined)	-4	1	-3	20430*	-1
COc1ccccc1Cn1c(=S)[nH]c2cc(C(=O)NCCCN3CCOCC3)ccc2c1=O	15	0	-1	5953	10
CCN(CC)CCN(Cc1cc2cc3c(cc2[nH]c1=O)OCCO3)C(=O)NC1CCCCC1	3	0	2	4951	-6
Cc1ccc(CC(CC(=O)O)C(=O)NC2CCCCC2)cc1 (centres undefined)	8	-1	-2	22833*	-3
c1n[nH]c(SCCCCSc2ncn[nH]2)n1	5	.	.	.	.
CCOC(=O)c1cc(C(=O)Nc2ccc(C)c(F)c2)nn1C	-4	-3	-2	21479*	-6
Cc1ccc(C(=O)NCc2ccco2)cc1S(=O)(=O)Nc1cccc(Cl)c1	5	?	-1	21942*	2
Nc1c(C(=O)N2CCOCC2)sc(=S)n1-c1ccccc1	4	-5	1	21197*	-4
CCc1ccc2c(CN3CCC(C(=O)OC)CC3)cc(=O)oc2c1	5	1	-1	4133	-8
Cc1cc(C)n(C(=O)Cn2nc(C)c(Cl)c2C)n1	4	.	.	.	.
Cc1ccccc1C(=O)N1CCC(C(=O)NN2C(=O)NC3(CCC(C)CC3)C2=O)CC1 (centres undefined)	2	0	-4	7991	-1
O=C(Cn1nc(C(=O)O)c2ccccc2c1=O)Nc1cccc(S(=O)(=O)N2CCCCCC2)c1	-25	0	1	3126	-4
COc1ccccc1NC(=O)Nc1nnc(CC(=O)Nc2ccccc2C)s1	-3	0	4	4379	-3
C=CCN=C(NC#N)SCC(=O)c1cccc(OC)c1	-4	?	-2	22163*	-8
CCCCSc1nc(NCc2ccco2)c2c3c(sc2n1)COC(C)(C)C3	-7	0	-2	16223*	-3
CCOC(=O)c1sc(NC(=O)c2cc3ccccc3o2)nc1C	2	0	0	4428	1
